{"source": "PubChem BioAssay (Tox21)", "note": "Results filed as inconclusive are left out. Where a call stands in place of a potency, no number is given. Unmarked numbers belong to inactive results. Activity calls are given as the source filed them. Calls follow the shape of the dose curve; as a rule, active = well fitted inhibition curve with a large enough effect in the repeat runs; inconclusive = weak or mixed curves; inactive = no such curve, though single readings can be large or run the other way."}
{"biological_target": "Cytochrome P450 2C9 (Homo sapiens) (UniProt P11712)", "sequence (P11712 whole entry, looked up)": "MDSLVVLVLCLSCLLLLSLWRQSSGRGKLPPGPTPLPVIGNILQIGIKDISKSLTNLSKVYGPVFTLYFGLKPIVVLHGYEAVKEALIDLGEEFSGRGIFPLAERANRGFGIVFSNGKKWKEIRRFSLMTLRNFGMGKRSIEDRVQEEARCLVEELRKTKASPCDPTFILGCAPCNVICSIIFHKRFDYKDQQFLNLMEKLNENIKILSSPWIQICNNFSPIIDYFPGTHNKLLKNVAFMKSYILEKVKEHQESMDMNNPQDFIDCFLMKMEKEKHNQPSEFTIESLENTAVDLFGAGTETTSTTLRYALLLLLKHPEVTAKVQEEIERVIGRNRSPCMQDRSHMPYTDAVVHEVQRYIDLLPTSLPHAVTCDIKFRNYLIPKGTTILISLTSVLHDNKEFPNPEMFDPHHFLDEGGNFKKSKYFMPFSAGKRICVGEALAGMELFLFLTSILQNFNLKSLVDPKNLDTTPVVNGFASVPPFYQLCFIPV", "assay": "Cytochrome P450 Family 2 Subfamily C Member 9 (CYP2C9) small molecule antagonists: luciferase reporter qHTS assay (AID 1671198); also: nearly all actives have a fitted effect of over 50% in size; also: potency is read from the fitted curve at half-maximal effect", "settings": "P450-Glo CYP2C9 enzyme assay, luciferin luminescence; series mostly up to 115 µM", "excerpt": "U.S. Tox21 Program National Center for Advancing Translational Sciences [NCATS] U.S. Environmental Protection Agency [EPA] National Institutes of Environmental Health Sciences [NIEHS] National Toxicology Program [NTP] U.S. Food and Drug Administration [FDA] Tox21 Assay Overview: Cytochrome P450 (CYP) enzymes are membrane-bound hemeproteins that play a key role in metabolism of drugs and xenobiotics. Evaluation of the effect of chemicals on CYP isozymes is useful to minimize the adverse drug reactions and toxicities in drug development process. Tox21 chemicals were tested for their effect on CYP enzyme activities by using P450-Glo (TM) screening systems (Promega Corporation, Madison, WI). These systems provide a luminescent method containing proluciferin substrates and are converted to luciferin products by CYP isozymes. The luciferin products formed are detected with a luciferin detection reagent, and the amount of light produced is proportional to CYP activity. P450-Glo (TM) CYP2C9 screening system (Catalog. No. V9790) was used to detect the compounds that interfere in CYP2C9 activity.\nTox21 Assay Protocol Summary: Two ul of enzyme-substrate mix was dispensed into medium binding white/solid 1536-well plates (Greiner Bio-One North America Inc., Monroe, NC) using a BioRaptr Flying Reagent Dispenser (FRD, Beckman Coulter, Brea, CA). […] The assay plates were incubated at room temperature for 10 min. Then 2 ul of NADPH regeneration solution was added to each well of the assay plates using an FRD and incubated at 37C for 1 h. The reaction was stopped by adding 4 ul of detection reagent using an FRD and after 20 min incubation at room temperature the luminescence signal was measured using a ViewLux plate reader (Perkin Elmer, Shelton, CT). Data were expressed as relative luminescence units."}
{"compound": "CC1=CCC2C(C1)C2(C)C", "note": "(stereo not given)", "Potency": "63.3 µM (active)"}
{"compound": "CC(C)=CC(=O)O", "Potency": "inactive"}
{"compound": "Cc1c(F)cc2c(=O)c(C(=O)O)cn3c2c1CCC3C", "note": "(stereo not given)", "Potency": "inactive"}
{"compound": "COC[C@H](c1ccc(C(F)(F)F)cc1)N1CCN(C2(C)CCN(C(=O)c3c(C)ncnc3C)CC2)C[C@H]1C", "Potency": "inactive"}
{"compound": "CCCC(C)C(=O)O", "note": "(stereo not given)", "Potency": "54.1 µM (active)"}
{"compound": "Cc1cc(C)cc(OCC2CNC(=O)O2)c1", "note": "(stereo not given)", "Potency": "inactive"}
{"compound": "CC(C)(C)N(CCO)CCO", "Potency": "inactive"}
{"compound": "CCCCCN(CCCCC)C(=O)C(CCC(=O)O)NC(=O)c1ccc(Cl)c(Cl)c1", "note": "(stereo not given)", "Potency": "2.19 µM (active)"}
{"compound": "CCCCCCCCCCCCCCCCCC(=O)OCCCCCCCCCCCCCC(C)C", "Potency": "inactive"}
{"compound": "Cc1cc(C)c(NC(=O)CN(CC(=O)O)CC(=O)O)c(C)c1Br", "Potency": "inactive"}
{"compound": "C=CCOc1nc(OCC=C)nc(OCC=C)n1", "Potency": "15.9 µM (active)"}
{"compound": "O=C1CC2(CCCC2)CC(=O)N1", "Potency": "inactive"}
{"compound": "OC1OC[C@@H](O)[C@H](O)[C@H]1O", "note": "(stereo not given in full)", "Potency": "inactive"}
{"compound": "CC(=O)CCc1ccc(O)cc1", "Potency": "inactive"}
{"compound": "Cc1nc(-c2ccc(OCC(C)C)c(C#N)c2)sc1C(=O)O", "Potency": "17.4 µM (active)"}
{"compound": "O=c1[nH]c2ccccc2c(=O)n1CCCl", "Potency": "inactive"}
{"compound": "CCC(C(=O)NC(N)=O)c1ccccc1", "note": "(stereo not given)", "Potency": "inactive"}
{"compound": "O=C1C(CCS(=O)c2ccccc2)C(=O)N(c2ccccc2)N1c1ccccc1", "note": "(stereo not given)", "Potency": "30.9 µM (active)"}
{"compound": "C1CCCCCCCCCCC1", "activity change, negative = inhibition": "-1.08% [at 23.6 µM]"}
{"compound": "O=C(O)Cc1cc(I)c(Oc2cc(I)c(O)c(I)c2)c(I)c1", "Potency": "34.9 µM (active)"}
{"compound": "O=C(CCOCCOCCOCCOCCC(=O)Nc1c(I)cc(I)c(C(=O)O)c1I)Nc1c(I)cc(I)c(C(=O)O)c1I", "Potency": "inactive"}
{"compound": "CCC(=O)c1cccc(Cl)c1", "Potency": "inactive"}
{"compound": "Fc1ccccc1-c1ccccc1", "Potency": "inactive"}
{"compound": "CCOC(=O)Nc1ccc2c(c1)N(C(=O)CCN1CCOCC1)c1ccccc1S2", "Potency": "15.5 µM (active)"}
{"compound": "COC(=O)[C@H]1[C@H]2C[C@@H]3c4[nH]c5cc(OC)ccc5c4CCN3C[C@H]2C[C@@H](OC(=O)COc2ccc(OC)cc2)[C@@H]1OC", "Potency": "27.5 µM (active)"}
{"compound": "CC1(C)SC(C)(C)SC(C)(C)S1", "Potency": "inactive"}
{"compound": "Cc1ccccc1C(=O)O", "Potency": "inactive"}
{"compound": "CC(=O)N[C@@H](CCC(N)=O)C(=O)O", "Potency": "inactive"}
{"compound": "C#CC(O)CCCCC", "note": "(stereo not given)", "Potency": "inactive"}
{"compound": "CCCCCCC(CCCCCCCCCCC(=O)OCC(COC(C)=O)OC(C)=O)OC(C)=O", "note": "(stereo not given)", "Potency": "2.45 µM (active)"}
{"compound": "C=CC(=O)N1CCOCC1", "Potency": "inactive"}
{"compound": "CC(C)CCCC(C)CCCC(C)CCCCC(C)CCCC(C)CCCC(C)C", "note": "(stereo not given)", "Potency": "inactive"}
{"compound": "NC(=S)Nc1cccc2ccccc12", "activity change, negative = inhibition": "-2.82% [at 10.5 µM]"}
{"compound": "O=C(O)c1cccc(C(=O)O)n1", "Potency": "inactive"}
{"compound": "C#CC(C)(O)CC(C)C", "note": "(stereo not given)", "Potency": "inactive"}
{"compound": "Cc1c(C)n(CCN(C)C)c2ccc(C(=O)OCCN(C)C)cc12", "Potency": "inactive"}
{"compound": "CCCCCCOC(=O)c1ccccc1O", "Potency": "inactive"}
{"compound": "c1ccc(CCCc2ccccn2)cc1", "Potency": "35.6 µM (active)"}
{"compound": "CNc1ncnc2nc[nH]c12", "Potency": "inactive"}
{"compound": "COc1cc(C(=O)N2CCOCC2)cc(OC)c1OC", "Potency": "inactive"}
